Experiment [1] has as its target ATP-dependent 6-phosphofructokinase (Trypanosoma brucei brucei) (UniProt O15648). Kind of experiment: qHTS Assay to Find Inhibitors of T. brucei phosphofructokinase: hit validation (AID 492961). Also: % is scaled to controls: 0 for no effect and ±100 for the full control effect. The essentials:
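Luminescence from ADP-Glo reports ADP generated as T. brucei PFK (1.25 nM) phosphorylates 0.5 mM fructose-6-phosphate using 0.1 mM ATP. Reactions ran 45 min at room temperature, pH 8.0.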
Background: In qHTS, concentration-response curves come from the screen itself.

In experiment [2] the target is Luciferin 4-monooxygenase (Photinus pyralis) (UniProt P08659). Kind of experiment: Biochemical firefly luciferase enzyme assay for NPC (AID 624030).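 Also: purified P. pyralis luciferase at 10 nM with luciferin and ATP substrate; 0% = DMSO and -100% = full luciferase inhibition by PTC124 control; nearly all actives have a fitted effect of over 70% in size.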 The essentials: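 Purified P. pyralis luciferase at 10 nM in 50 mM Tris Acetate (final), luminescence read within 5 minutes of enzyme addition to compounds. Activity normalised to PTC124 versus DMSO; concentration-response curves classed by r2, magnitude and activity.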

Experiment [3] in a line: qHTS profiling for inhibitors of Plasmodium falciparum proliferation (AID 504749). Also: nearly all actives have a fitted effect of over 60% in size. Also: potency is read from the fitted curve at half-maximal effect.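 As to activity, negative = inhibition: 0% = DMSO vehicle and full inhibition = artemisinin control.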 Particulars: P. falciparum in erythrocytes, SYBR Green DNA, 72 h, at 28.7 µM (top of the series). The essentials:
(§1)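 P. falciparum-infected erythrocytes (0.3% parasitemia, 2.5% hematocrit) incubated with compound 72 h at 37 C, 5% CO2. Parasite DNA detected by SYBR Green after lysis, overnight at room temperature; normalised to 0.29 uM artemisinin and DMSO.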

Experiment [4] relates to CP185. Described as above. Conditions: P. falciparum in erythrocytes, SYBR Green DNA, 72 h; series mostly up to 28.7 µM. In outline:
as §1

Experiment [5] relates to CP192. Described as above. Particulars: P. falciparum in erythrocytes, SYBR Green DNA, 72 h; series mostly up to 28.7 µM. The essentials:
as §1

Experiment [6] has as its system CP211. The description is as above. Particulars: P. falciparum in erythrocytes, SYBR Green DNA, 72 h; series mostly up to 28.7 µM. In outline:
as §1

Experiment [7] relates to CP238. The description is as above. Conditions: P. falciparum in erythrocytes, SYBR Green DNA, 72 h; series mostly up to 28.7 µM. The essentials: as §1
Experiment [8] concerns CP252. The description is as above. Particulars: P. falciparum in erythrocytes, SYBR Green DNA, 72 h; series mostly up to 28.7 µM. In outline: as §1
Experiment [9] deals with CP262. Described as above. Conditions: P. falciparum in erythrocytes, SYBR Green DNA, 72 h; series mostly up to 28.7 µM. The essentials: as §1
For experiment [10], the system named is CP265. The experiment is described as above. Conditions: P. falciparum in erythrocytes, SYBR Green DNA, 72 h; series mostly up to 28.7 µM. The essentials: as §1
For experiment [11], the system named is CP269. Described as above. Conditions: P. falciparum in erythrocytes, SYBR Green DNA, 72 h; series mostly up to 28.7 µM. The essentials: as §1
Experiment [12] deals with CP286. The description is as above. Conditions: P. falciparum in erythrocytes, SYBR Green DNA, 72 h; series mostly up to 28.7 µM. The essentials:
as §1

Experiment [13] relates to CP315. The description is as above. Particulars: P. falciparum in erythrocytes, SYBR Green DNA, 72 h; series mostly up to 28.7 µM. The essentials:
as §1

Experiment [14] relates to CP329. The experiment is described as above. Particulars: P. falciparum in erythrocytes, SYBR Green DNA, 72 h; series mostly up to 28.7 µM. In outline: as §1
Experiment [15] concerns DFO2036. The description is as above. Conditions: P. falciparum in erythrocytes, SYBR Green DNA, 72 h; series mostly up to 28.7 µM. In outline:
as §1

Experiment [16] concerns Dd2. The experiment is described as above. Particulars: P. falciparum in erythrocytes, SYBR Green DNA, 72 h; series mostly up to 28.7 µM. In outline:
as §1

Experiment [17] has as its system ECU. The description is as above. Particulars: P. falciparum in erythrocytes, SYBR Green DNA, 72 h; series mostly up to 28.7 µM. The essentials:
as §1

The test system of experiment [18] is FAB9. The description is as above. Particulars: P. falciparum in erythrocytes, SYBR Green DNA, 72 h; series mostly up to 28.7 µM. In outline:
as §1

Experiment [19] relates to JCK. The description is as above. Particulars: P. falciparum in erythrocytes, SYBR Green DNA, 72 h; series mostly up to 28.7 µM. The essentials:
as §1

The subject of experiment [20] is N140. Described as above. Particulars: P. falciparum in erythrocytes, SYBR Green DNA, 72 h; series mostly up to 28.7 µM. The essentials:
as §1

Records with an inconclusive call do not appear. A number with no mark means an inactive call. Active and inactive are the calls of the source. Calls follow the shape of the dose curve; as a rule, active = well fitted curve in the direction sought with a large enough effect; inconclusive = small, poorly fitted or top-dose-only effect, or another doubt; inactive = no such curve, though single readings can be large; an effect the other way counts as inactive or inconclusive.

Luciferin 4-monooxygenase (Photinus pyralis), sequence (P08659 whole entry, looked up): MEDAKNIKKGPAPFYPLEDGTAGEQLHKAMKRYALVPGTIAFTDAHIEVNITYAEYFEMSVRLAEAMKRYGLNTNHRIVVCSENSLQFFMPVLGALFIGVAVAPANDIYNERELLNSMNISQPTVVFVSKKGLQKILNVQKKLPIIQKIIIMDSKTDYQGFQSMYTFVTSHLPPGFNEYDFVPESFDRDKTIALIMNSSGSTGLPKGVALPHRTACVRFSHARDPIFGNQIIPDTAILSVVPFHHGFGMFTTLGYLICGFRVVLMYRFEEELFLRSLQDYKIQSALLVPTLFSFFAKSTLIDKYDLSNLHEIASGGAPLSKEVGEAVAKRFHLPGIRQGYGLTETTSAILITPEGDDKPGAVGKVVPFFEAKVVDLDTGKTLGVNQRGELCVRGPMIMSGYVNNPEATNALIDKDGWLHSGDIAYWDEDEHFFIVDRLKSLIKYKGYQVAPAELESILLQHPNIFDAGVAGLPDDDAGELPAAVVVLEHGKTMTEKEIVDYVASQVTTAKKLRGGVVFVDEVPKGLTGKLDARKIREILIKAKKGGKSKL
ATP-dependent 6-phosphofructokinase (Trypanosoma brucei brucei), sequence (O15648 whole entry, looked up): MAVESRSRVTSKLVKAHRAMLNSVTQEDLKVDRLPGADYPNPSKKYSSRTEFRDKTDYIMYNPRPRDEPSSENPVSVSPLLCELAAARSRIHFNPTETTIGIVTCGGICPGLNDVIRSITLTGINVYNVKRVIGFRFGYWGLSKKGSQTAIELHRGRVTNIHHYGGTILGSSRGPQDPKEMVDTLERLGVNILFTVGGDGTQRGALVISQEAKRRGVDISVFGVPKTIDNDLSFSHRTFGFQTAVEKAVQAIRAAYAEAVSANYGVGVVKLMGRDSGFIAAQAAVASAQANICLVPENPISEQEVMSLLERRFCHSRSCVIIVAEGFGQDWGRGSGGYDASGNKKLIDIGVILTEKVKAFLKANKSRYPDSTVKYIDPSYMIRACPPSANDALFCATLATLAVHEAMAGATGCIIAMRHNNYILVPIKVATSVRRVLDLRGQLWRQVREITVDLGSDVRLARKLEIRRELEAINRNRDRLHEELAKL

As for `C=C(CC[C@@H](C)[C@H]1CCC2[C@]1(C)CC[C@]13C[C@@]14CCC(OC(=O)/C=C/c1ccc(O)c(OC)c1)C(C)(C)[C@@H]4CC[C@@]23C)C(C)C` (some centres not stated), the Potency result in experiment [1], in experiment [2], in experiment [4], in experiment [5], in experiment [6] and in [7] was “inactive” throughout. Moreover, the Potency entry in [8], in experiment [9], in experiment [10], in experiment [11], in experiment [12] and in experiment [13] was “inactive” in each case. Moreover, the Potency result in experiment [14], in experiment [15], in [16], in experiment [17], in [18] and in experiment [19] was “inactive” in each case. In addition, the Potency result in experiment [20] is “inactive”. Also, the activity, negative = inhibition in experiment [3] (parasite line A) is 3.06%; in experiment [3] (parasite line B) it was 1.72%.

Regarding `C[C@]12CCC(=O)C=C1[C@@H]1C[C@H]1[C@H]1[C@@H]3[C@@H]4C[C@H]4[C@@]4(CCC(=O)O4)[C@@]3(C)CC[C@@H]12`, the Potency result in experiment [1], in experiment [2], in experiment [4], in experiment [5], in [6] and in experiment [7] was “inactive” each time. In addition, the Potency entry in experiment [8], in experiment [9], in experiment [10], in [11], in experiment [12] and in [13] was “inactive” each time. Moreover, the Potency entry in [14], in experiment [15], in [16], in experiment [17], in experiment [18] and in [19] was “inactive” throughout. In experiment [20], the Potency result was “inactive”. Besides, the results for the activity, negative = inhibition in experiment [3] (parasite line A) and in experiment [3] (parasite line B) were -2.83% and -11.7%, respectively.

With `CN(C)CC[C@@](O)(c1ccccc1)c1ccccc1Cl`, the Potency result in experiment [1], in experiment [2], in experiment [9] and in [18] was “inactive” each time. The activity, negative = inhibition in experiment [3] (parasite line A) was -12.9%. The Potency in [4] is 11.2 µM (active); in [7], 11.2 µM (active); in [8], 11.2 µM (active); in experiment [10], 7.08 µM (active); in [11], 12 µM (active); in [12], 7.94 µM (active). Moreover, the Potency was 8.91 µM (active) in experiment [15], 2 µM (active) in [16], 7.94 µM (active) in [17] and 4.47 µM (active) in experiment [20].

With `C/C(=C(/CCOC(=O)C(C)C)SS/C(CCOC(=O)C(C)C)=C(\C)N(C=O)Cc1cnc(C)nc1N)N(C=O)Cc1cnc(C)nc1N`, the Potency result in experiment [1], in [2], in experiment [4], in experiment [5], in experiment [6] and in [7] was “inactive” in each case. Besides, the Potency result in experiment [8], in [10], in [11], in experiment [12], in [13] and in experiment [16] was “inactive” each time. Moreover, the Potency entry in experiment [17], in [18], in experiment [19] and in [20] was “inactive” in each case. In addition, in experiment [3] (parasite line B), the activity, negative = inhibition is -17.2%.

Regarding `CC1CN(c2c(F)c(N)c3c(=O)c(C(=O)O)cn(C4CC4)c3c2F)CC(C)N1` (configuration not stated), the Potency result in experiment [1], in experiment [2], in experiment [4], in experiment [5], in experiment [6] and in experiment [7] was “inactive” in each case. Also, the Potency entry in [8], in experiment [9], in [10], in [11], in experiment [12] and in experiment [13] was “inactive” throughout. For the same molecule, the Potency entry in experiment [14], in experiment [15], in experiment [16], in experiment [17], in experiment [18] and in [19] was “inactive” in each case. Further, the Potency entry in experiment [20] was “inactive”. Moreover, the figures for the activity, negative = inhibition in experiment [3] (parasite line A) and in experiment [3] (parasite line B) were -2.02% and 11%, respectively.

Consider `CC1(C)SC2[C@@H](N=CN3CCCCCC3)C(=O)N2[C@H]1C(=O)O` (some centres not stated), for which the Potency entry in experiment [1], in experiment [2], in [4], in [5], in experiment [6] and in experiment [7] was “inactive” in each case. The Potency result in [8], in [9], in experiment [10], in experiment [11], in experiment [12] and in experiment [13] was “inactive” in each case. In addition, the Potency result in experiment [14], in [15], in experiment [16], in experiment [17], in experiment [18] and in experiment [19] was “inactive” each time. The Potency result in [20] was “inactive”. For the same molecule, the activity, negative = inhibition in experiment [3] (parasite line A) is 0.0196%; in experiment [3] (parasite line B), -13%.

As to `O=C(O)C[CH2][Ge](=[O])[O][Ge](=[O])[CH2]CC(=O)O`, the Potency result in [1], in experiment [2], in experiment [4], in [5], in experiment [6] and in experiment [7] was “inactive” in each case. For the same molecule, the Potency result in experiment [8], in experiment [9], in experiment [10], in experiment [11], in experiment [12] and in experiment [13] was “inactive” each time. Also, the Potency entry in experiment [14], in experiment [15], in [16], in experiment [17], in [18] and in experiment [19] was “inactive” in each case. Also, the Potency entry in experiment [20] is “inactive”. Further, in [3] (parasite line A), the activity, negative = inhibition is 10.2%.

Consider `Cc1c(C)c2c(c(C)c1O)CCC(C)(CCCC(C)CCCC(C)CCCC(C)C)O2` (configuration not stated), for which the Potency result in [1], in experiment [2], in experiment [4], in experiment [5], in [6] and in [7] was “inactive” throughout. The Potency entry in [8], in experiment [9], in experiment [10], in experiment [11], in experiment [12] and in experiment [13] was “inactive” in each case. Moreover, the Potency entry in experiment [14], in experiment [15], in experiment [17], in experiment [18], in experiment [19] and in experiment [20] was “inactive” in each case. In addition, the activity, negative = inhibition in [3] (parasite line A) is 15.7%; in experiment [3] (parasite line B), 8.58%.

Take `COC(=O)C1C2CC3c4[nH]c5cc(OC)ccc5c4CCN3CC2CC(OC)C1OC` (configuration not stated): the Potency entry in [1], in [2], in experiment [4], in [5], in experiment [6] and in experiment [7] was “inactive” throughout. In addition, the Potency entry in [8], in [9], in experiment [10], in [11], in experiment [12] and in experiment [13] was “inactive” throughout. Moreover, the Potency entry in experiment [14], in experiment [15], in [16], in experiment [17], in experiment [18] and in experiment [19] was “inactive” each time. Also, the Potency result in [20] was “inactive”. In addition, the activity, negative = inhibition is 2.01% in experiment [3] (parasite line A) and -6.18% in experiment [3] (parasite line B).

For the molecule `CC1CCC(O)C/C1=C\C=C1/CCCC2(C)C1CCC2C(C)/C=C/C(C)C(C)C` (configuration not stated), the Potency entry in [1], in experiment [2], in [4], in experiment [5], in experiment [6] and in [7] was “inactive” throughout. Further, the Potency result in experiment [8], in experiment [9], in experiment [10], in [11], in [12] and in experiment [13] was “inactive” each time. The Potency entry in [14], in experiment [15], in experiment [16], in experiment [18] and in [19] was “inactive” each time. Moreover, the activity, negative = inhibition is -1.73% in experiment [3] (parasite line A) and -28.9% in [3] (parasite line B).

Take `O=C1Oc2ccccc2C(=O)C1C(CC(O)c1ccc(-c2ccc(Br)cc2)cc1)c1ccccc1` (configuration not stated): the Potency result in experiment [1], in [4], in experiment [5], in experiment [6], in [7] and in experiment [8] was “inactive” in each case. The Potency entry in experiment [9], in experiment [10], in [11], in experiment [12], in experiment [13] and in experiment [14] was “inactive” in each case. Moreover, the Potency entry in experiment [16], in experiment [18] and in experiment [20] was “inactive” throughout. Moreover, the activity, negative = inhibition in [3] (parasite line A) is -67.1%.

The values above are taken from PubChem BioAssay (NCATS).
